ChEMBL document CHEMBL3988442, “University of Dundee, Small-Polar-MMV Screening Library” (2021)
For some assays here: Entries with a potency or affinity are not part of this list.

Experiments:
Set-up in all cases: scale not given: direction of the effect not stated beside the values
[1] = molecular target: Protein translocase subunit SecA (Escherichia coli (strain K12)) (UniProt P10408); experiment: Assay to Identify E. coli SecA ATPase Inhibitors; format: functional; details: 30 µM
[2] = molecular target: T1, Ubiquitin-activating enzyme e1, putative (Leishmania donovani (strain BPK282A1)) (UniProt E9BSI1); experiment: Leishmania donovani Ubiquitin Activating Enzyme (LdE1); format: functional; details: 30 µM
T1 sequence (whole entry): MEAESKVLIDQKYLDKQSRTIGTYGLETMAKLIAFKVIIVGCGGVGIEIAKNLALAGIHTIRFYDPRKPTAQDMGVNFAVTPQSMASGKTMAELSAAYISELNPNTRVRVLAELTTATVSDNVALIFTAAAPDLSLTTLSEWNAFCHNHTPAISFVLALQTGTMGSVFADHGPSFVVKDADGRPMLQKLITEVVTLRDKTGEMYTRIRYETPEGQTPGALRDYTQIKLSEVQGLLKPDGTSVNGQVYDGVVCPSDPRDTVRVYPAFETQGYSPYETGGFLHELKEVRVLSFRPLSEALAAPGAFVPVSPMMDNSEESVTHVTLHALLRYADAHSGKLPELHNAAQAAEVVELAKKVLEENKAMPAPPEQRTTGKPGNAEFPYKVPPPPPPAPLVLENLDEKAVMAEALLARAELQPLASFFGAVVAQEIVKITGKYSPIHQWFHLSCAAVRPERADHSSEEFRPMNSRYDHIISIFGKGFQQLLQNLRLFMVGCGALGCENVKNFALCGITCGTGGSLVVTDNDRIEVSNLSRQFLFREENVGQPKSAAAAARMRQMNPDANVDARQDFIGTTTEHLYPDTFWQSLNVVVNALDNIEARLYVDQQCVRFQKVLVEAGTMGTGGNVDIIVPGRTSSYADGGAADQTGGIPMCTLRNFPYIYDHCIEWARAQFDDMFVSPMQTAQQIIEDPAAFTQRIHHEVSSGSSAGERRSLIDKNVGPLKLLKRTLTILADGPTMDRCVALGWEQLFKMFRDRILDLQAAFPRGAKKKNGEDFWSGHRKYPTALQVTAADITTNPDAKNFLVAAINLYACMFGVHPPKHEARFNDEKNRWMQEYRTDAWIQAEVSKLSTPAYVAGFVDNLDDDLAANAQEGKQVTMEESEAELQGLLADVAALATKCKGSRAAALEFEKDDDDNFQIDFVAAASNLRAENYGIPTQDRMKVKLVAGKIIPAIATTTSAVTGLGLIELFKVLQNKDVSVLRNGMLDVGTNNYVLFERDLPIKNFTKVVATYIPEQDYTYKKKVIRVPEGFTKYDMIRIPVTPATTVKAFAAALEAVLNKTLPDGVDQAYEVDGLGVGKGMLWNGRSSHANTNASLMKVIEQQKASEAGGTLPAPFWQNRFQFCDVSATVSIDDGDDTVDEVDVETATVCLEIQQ

[3] = molecular target: AMP-activated protein kinase, AMPK (Homo sapiens) (UniProt P54646+O43741+P54619+Q9UGJ0+Q9Y478+Q13131+Q9UGI9); experiment: AMP-dependent Kinase enzyme assay. An in vitro enzyme assay that detects ADP turnover that is directly proportional to AMPK activity. This uses naive AMPK that is activated during the assay with MK-8722; format: functional; details: 30 µM
[4] = molecular target: Sialic acid-binding Ig-like lectin 9 (Homo sapiens) (UniProt Q9Y336); experiment: Hs-Siglec9 ALPHAscreen SOP 20170721; details: 10 µM
Sialic acid-binding Ig-like lectin 9 (Homo sapiens), sequence (Q9Y336 whole entry): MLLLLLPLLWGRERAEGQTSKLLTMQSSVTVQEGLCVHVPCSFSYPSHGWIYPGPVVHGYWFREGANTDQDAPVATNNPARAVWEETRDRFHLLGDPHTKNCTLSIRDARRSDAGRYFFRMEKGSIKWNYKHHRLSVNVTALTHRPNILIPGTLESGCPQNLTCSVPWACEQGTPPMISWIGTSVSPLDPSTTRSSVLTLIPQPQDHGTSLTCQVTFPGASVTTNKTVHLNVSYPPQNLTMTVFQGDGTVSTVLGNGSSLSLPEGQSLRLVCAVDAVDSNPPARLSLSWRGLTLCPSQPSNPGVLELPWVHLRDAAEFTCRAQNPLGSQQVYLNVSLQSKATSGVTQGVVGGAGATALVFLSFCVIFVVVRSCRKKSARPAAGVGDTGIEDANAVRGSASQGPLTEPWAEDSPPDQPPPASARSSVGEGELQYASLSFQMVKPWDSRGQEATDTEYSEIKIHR

Trypanosoma cruzi = experiment: Trypanosoma cruzi phosphomannomutase and mannose-1-phosphate guanylyltransferase assay; format: functional; details: 10 µM
[5] = molecular target: T2, Arginase-2, mitochondrial (Homo sapiens) (UniProt P78540); experiment: in vitro enzyme assay to detect the production of urea directly proportional to the activity of Arginase II; format: functional; details: 33.3 µM; also: in the data most compounds retested in dose-response had high values
T2 sequence (whole entry): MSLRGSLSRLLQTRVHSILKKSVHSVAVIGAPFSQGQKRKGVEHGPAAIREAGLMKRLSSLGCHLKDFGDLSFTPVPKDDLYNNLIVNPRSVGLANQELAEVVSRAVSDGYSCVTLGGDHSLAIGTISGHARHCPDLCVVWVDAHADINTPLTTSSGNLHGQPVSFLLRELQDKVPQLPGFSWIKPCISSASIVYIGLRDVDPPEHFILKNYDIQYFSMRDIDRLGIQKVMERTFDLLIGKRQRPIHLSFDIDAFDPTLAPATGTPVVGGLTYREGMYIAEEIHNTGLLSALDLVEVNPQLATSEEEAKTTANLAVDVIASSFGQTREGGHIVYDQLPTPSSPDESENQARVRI

[6] = molecular target: T3, Proteasome subunit beta (Trypanosoma cruzi) (UniProt O96673); experiment: Trypanosoma cruzi proteasome chymotrypsin-like activity (TcProtChymo) assay.; also: in the data most compounds retested in dose-response had high values; format: functional; details: 9.37 µM
T3 sequence (whole entry): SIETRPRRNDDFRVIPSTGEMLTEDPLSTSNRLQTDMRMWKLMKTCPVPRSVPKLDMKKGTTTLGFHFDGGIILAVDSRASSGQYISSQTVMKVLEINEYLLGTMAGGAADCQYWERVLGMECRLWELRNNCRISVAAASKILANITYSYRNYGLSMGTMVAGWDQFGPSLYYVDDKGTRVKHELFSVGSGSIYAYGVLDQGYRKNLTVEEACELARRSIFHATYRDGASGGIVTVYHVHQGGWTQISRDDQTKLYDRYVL

Homo sapiens = species on record: Homo sapiens; experiment: To identify inhibition of the IFN signalling (Jak-Stat) pathway via expression of an eGFP reporter gene under the control of an IFN-stimulated response element (ISRE) containing MxA promoter.; format: functional; details: 30 µM
[7] = molecular target: T4, Tyrosyl-tRNA synthetase, putative (Trypanosoma cruzi (strain CL Brener)) (UniProt Q4DSP6); experiment: Trypanosoma cruzi tyrosyl tRNA synthetase (TcYRS) _High Tyrosine SOP; format: functional; details: 30 µM; also: in the data most compounds retested in dose-response had high values
T4 sequence (whole entry): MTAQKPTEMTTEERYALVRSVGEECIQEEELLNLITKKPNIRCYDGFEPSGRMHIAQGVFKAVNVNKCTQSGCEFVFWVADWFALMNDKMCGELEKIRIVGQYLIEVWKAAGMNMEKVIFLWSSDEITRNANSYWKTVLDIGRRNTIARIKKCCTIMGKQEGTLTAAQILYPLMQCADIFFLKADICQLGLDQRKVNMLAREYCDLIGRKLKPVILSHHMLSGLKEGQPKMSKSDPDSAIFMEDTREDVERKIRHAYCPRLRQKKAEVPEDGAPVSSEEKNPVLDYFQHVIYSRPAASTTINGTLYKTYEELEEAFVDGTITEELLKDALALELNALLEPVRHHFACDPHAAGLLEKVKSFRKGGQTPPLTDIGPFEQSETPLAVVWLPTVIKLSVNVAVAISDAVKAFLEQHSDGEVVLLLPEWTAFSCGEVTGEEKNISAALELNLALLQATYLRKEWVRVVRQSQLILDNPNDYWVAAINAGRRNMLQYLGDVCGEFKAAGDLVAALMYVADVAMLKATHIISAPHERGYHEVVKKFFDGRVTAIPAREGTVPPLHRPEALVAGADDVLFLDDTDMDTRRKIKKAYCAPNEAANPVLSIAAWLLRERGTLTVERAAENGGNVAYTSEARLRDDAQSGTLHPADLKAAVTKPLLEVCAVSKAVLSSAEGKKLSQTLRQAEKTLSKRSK

[8] = molecular target: T4, Tyrosyl-tRNA synthetase, putative (Trypanosoma cruzi (strain CL Brener)); experiment: Trypanosoma cruzi tyrosyl tRNA synthetase (TcYRS) SOP; format: functional; details: 30 µM
[9] = molecular target: Chromo domain-containing protein 1 (Saccharomyces cerevisiae (strain ATCC 204508 / S288c) (Baker's yeast)) (UniProt P32657); experiment: ScCHD-1 Enzyme Inhibition Assay; format: functional; details: 30 µM; also: in the data most compounds retested in dose-response had high values
Chromo domain-containing protein 1 (Saccharomyces cerevisiae (strain ATCC 204508 / S288c) (Baker's yeast)), sequence (P32657 whole entry, the tested form may be a part): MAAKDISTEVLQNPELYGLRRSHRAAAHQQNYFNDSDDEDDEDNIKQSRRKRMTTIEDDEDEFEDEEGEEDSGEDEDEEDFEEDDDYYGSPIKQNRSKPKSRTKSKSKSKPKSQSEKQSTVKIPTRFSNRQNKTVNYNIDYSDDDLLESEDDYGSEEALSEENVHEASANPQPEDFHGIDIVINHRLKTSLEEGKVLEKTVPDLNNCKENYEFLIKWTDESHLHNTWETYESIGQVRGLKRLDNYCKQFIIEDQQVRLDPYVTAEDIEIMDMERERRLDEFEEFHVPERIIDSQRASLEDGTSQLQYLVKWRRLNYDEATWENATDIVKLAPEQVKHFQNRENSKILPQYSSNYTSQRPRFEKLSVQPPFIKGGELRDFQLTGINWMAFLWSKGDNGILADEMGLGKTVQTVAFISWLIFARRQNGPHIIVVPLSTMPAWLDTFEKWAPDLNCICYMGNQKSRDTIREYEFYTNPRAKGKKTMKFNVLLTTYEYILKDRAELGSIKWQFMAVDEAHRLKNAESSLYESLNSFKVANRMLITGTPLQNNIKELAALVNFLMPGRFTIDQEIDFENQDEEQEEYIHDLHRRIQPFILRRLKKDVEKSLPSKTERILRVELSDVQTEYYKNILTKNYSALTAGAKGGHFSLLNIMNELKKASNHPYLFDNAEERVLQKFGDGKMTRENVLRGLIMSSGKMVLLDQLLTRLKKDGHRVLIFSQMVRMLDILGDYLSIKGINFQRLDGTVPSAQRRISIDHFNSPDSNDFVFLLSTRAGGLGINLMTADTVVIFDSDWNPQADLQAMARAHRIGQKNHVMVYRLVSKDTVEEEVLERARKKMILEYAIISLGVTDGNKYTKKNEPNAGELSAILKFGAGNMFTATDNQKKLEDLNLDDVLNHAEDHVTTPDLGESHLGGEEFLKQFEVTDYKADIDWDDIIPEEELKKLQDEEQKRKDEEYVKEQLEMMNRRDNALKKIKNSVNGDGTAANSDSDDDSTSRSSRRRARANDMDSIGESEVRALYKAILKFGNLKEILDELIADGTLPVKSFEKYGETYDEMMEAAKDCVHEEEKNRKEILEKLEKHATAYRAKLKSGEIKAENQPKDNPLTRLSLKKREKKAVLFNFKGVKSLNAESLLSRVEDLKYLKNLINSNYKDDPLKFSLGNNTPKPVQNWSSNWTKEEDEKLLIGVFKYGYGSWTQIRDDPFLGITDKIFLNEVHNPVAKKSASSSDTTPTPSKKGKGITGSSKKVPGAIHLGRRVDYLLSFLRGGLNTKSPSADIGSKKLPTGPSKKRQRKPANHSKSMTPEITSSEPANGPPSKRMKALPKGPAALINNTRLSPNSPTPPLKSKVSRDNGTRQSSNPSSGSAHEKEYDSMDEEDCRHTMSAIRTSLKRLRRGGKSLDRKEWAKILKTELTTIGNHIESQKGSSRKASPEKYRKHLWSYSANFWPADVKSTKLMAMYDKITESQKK

Protein translocase subunit SecA (Escherichia coli (strain K12)), sequence (P10408 whole entry): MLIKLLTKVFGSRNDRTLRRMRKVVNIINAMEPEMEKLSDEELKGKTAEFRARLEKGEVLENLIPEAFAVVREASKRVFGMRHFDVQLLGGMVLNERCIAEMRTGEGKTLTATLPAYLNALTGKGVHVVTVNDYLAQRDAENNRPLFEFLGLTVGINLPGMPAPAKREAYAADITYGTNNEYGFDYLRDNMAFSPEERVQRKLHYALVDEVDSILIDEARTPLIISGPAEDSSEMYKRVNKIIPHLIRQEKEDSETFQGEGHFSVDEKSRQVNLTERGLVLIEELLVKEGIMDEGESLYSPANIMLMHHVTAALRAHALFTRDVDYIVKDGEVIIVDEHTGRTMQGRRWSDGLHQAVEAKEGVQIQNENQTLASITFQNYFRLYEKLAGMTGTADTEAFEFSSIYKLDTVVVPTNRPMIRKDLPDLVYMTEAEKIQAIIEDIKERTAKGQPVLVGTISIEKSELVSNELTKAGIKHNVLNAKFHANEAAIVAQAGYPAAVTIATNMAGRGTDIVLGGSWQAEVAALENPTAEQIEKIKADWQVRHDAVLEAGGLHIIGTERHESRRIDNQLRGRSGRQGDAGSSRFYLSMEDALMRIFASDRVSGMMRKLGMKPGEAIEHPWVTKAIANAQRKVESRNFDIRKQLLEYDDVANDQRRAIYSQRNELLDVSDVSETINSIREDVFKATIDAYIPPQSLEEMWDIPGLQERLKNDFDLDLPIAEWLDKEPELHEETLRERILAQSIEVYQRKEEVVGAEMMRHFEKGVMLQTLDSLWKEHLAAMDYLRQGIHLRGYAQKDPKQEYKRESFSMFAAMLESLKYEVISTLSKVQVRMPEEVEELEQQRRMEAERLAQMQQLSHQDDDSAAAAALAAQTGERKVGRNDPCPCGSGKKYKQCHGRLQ

| Compound | Percent Effect [1] [%] | Percent Effect [2] [%] | Percent Effect [3] [%] | Percent Effect [4] [%] | Percent Effect (Trypanosoma cruzi) [%] | Percent Effect [5] [%] | Percent Effect [6] [%] | Percent Effect (Homo sapiens) [%] | Percent Effect [7] [%] | Percent Effect [8] [%] | Percent Effect [9] [%] |
| --- | --- | --- | --- | --- | --- | --- | --- | --- | --- | --- | --- |
| Cc1nn(C)c(C)c1C1CCCN1Cc1nc(C2CC2)no1 (stereo not given) | -2.91 | 16.2 | 0.977 | -3.54 | 6.22 | -0.924 | 15.6 | 16.5 | 5.94 | 18.3 | -7.69 |
| C[C@@H]1CN(C2(C(=O)N3CCCCCC3)Cc3ccccc3C2)C[C@H](C)O1 | -2.48 | 6.94 | -6.6 | 11 | 6.51 | 3.97 | -0.702 | -2.77 | 2.1 | 2.56 | -1.63 |
| COCC1c2nnn(CC3CC3)c2CCN1C(=O)c1ccnnc1 (stereo not given) | -5.05 | 21.6 | -7.32 | 32.8 | 3.81 | 3.23 | 3.86 | -2.31 | 6.45 | 13.6 | -10.1 |
| COCCNC(=O)c1cc2c(s1)CCN2C(=O)c1ccccc1 | -6.01 | 10.7 | -16.6 | 4.96 | 1.35 | -53.9 | 9.74 | -0.33 | 6.25 | 15 | 6.46 |
| O=C(c1n[nH]c2c1CCN(Cc1nccs1)C2)N1CCCC1 | -4.94 | 5.41 | -4.39 | 22.5 | 4.4 | 0.744 | 8.33 | -0.319 | 5.38 | 6.17 | -10.3 |
| O=C(CO)N1C[C@H]2CC[C@@H]1CN(C1Cc3ccccc3C1)C2 | -5.84 | 5.41 | -17.8 | -1.59 | -1.86 | 1.74 | 5.75 | 3.96 | 1.07 | 8.64 | -4.67 |
| CC(=O)Nc1cc(C(=O)N2CCOCC2c2ccc(C)o2)ccc1F (stereo not given) | -3.55 | 2.67 | -3.55 | -1.06 | -2.43 | -1.04 | 4.18 | -20.8 | 0.546 | 3.7 | 1.78 |
| Cc1nn(C)c2cn(C(C)C(=O)NCc3cccnc3)nc12 (stereo not given) | -2.07 | 14.7 | -8.7 | 5.87 | 1.77 | -6.16 | 17.9 | 20.4 | -4.23 | 10.3 | -9.99 |
| O=C(c1cccc(NCCO)c1)N1CCOCC1 | 0.755 | 13 | -9.18 | 2.34 | -2.46 | -5.52 | 19.3 | 28.8 | 2.15 | 11.1 | -2.11 |
| Cc1ccc(Cn2ccc(NS(C)(=O)=O)n2)cc1 | -6.83 | 5.2 | -4.69 | -0.383 | -2.46 | -5.52 | 9.32 | -2.78 | 3.23 | 13.6 | 1.11 |
